High-throughput results (PubChem BioAssay)
HP1b binding inh – HTS for Inhibitors of HP1-beta Chromodomain Interactions with Methylated Histone Tails; Chromobox protein homolog 1 (Homo sapiens), P83916; 0.56% of 390,000 active; AlphaScreen HP1-beta / biotin-H3K9me3 peptide binding; Potency, µM (top dose mostly 114 µM), inactives show at the top dose activity change, negative = inhibition, most hits filed as inhibitors; also: potency is read from the fitted curve at half-maximal effect; nearly all actives have a fitted effect of over 70% in size
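Compound inhibition of the preformed complex between 50 nM HP1-beta and 50 nM biotinylated H3K9me3 peptide was read by AlphaScreen. Buffer was PBS pH 7.4 with 0.01% Tween-20. Incubations ran 30 min at room temperature, with 10 ug/mL donor/acceptor beads.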
BAZ2B block – qHTS Assay for Inhibitors of BAZ2B. AID 504333, 2011. 4.4% of 360,000 active. AlphaScreen BAZ2B-H3K14Ac peptide displacement. Potency, µM (doses to about 114 µM), for inactives: top-dose activity change, negative = inhibition, hits mostly inhibitors; also: potency is read from the fitted curve at half-maximal effect; % is scaled to controls: 0 for no effect and ±100 for the full control effect; nearly all actives have a fitted effect of over 60% in size
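Complex of BAZ2B and biotin-H3K14Ac (50 nM apiece) forms over 30 min at RT, then faces library compounds up to 110 uM for another 30 min; AlphaScreen beads added, 20 min dark incubation, luminescence read.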
L3MBTL1 inh – qHTS Assay for the Inhibitors of L3MBTL1; Lethal(3)malignant brain tumor-like protein 1 (Homo sapiens), Q9Y468; AlphaScreen L3MBTL1–H3K9me1 peptide binding; Potency, µM (titrated, usually from 57.1 µM), without a hit: at the top dose activity, negative = inhibition, most hits filed as inhibitors; 0.66% of 230,000 active; AID 485360, 2010; also: potency is read from the fitted curve at half-maximal effect; % is scaled to controls: 0 for no effect and ±100 for the full control effect; nearly all actives have a fitted effect of over 60% in size
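First, the protein-peptide complex forms for 30 min at room temperature (L3MBTL1 50 nM, biotinylated H3K9me1 peptide 75 nM). Next, compounds are pin-transferred and incubated 30 min. Finally, AlphaScreen beads are added and read after 30 min.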
PI5P4Ka inh – qHTS for Inhibitors of phosphatidylinositol 5-phosphate 4-kinase (PI5P4K) | PI5P4Kalpha enzyme, ADP-Glo luminescence, 60 min; active compounds read low | max response, % | 1.2% of 330,000 active; active = max response of -50% or lower; inconclusive = between -30% and -50%; inactive = -30% or higher; also: value at the top dose of about 77 µM; % is scaled to controls: 0 for no effect and ±100 for the full control effect
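Quantitative HTS of the MLSMR library against PI5P4Kalpha with substrate. ATP added last at 5 microM final; room temperature, 60 minutes. Remaining ATP depleted, ADP converted and read as luminescence.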
G9a inh – qHTS Assay for Inhibitors of Histone Lysine Methyltransferase G9a | AID 504332, 2011 | Histone-lysine N-methyltransferase EHMT2 (Homo sapiens), Q96KQ7 | Potency, µM (doses to about 102 µM), without a hit: at the top dose activity, negative = inhibition, usual class: inhibitors | G9a H3K9 monomethylation, AlphaScreen, 2 h | 8.8% of 350,000 active; also: potency is read from the fitted curve at half-maximal effect; % is scaled to controls: 0 for no effect and ±100 for the full control effect; nearly all actives have a fitted effect of over 75% in size
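Step 1: enzyme (final 20 nM) with compound, 15 min RT. Step 2: substrate peptide 500 nM and SAM 20 uM, 2 h RT. Step 3: anti-H3K9me1 antibody and AlphaScreen beads, 10 min, then plate read.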
JMJD2A Tudor inh – qHTS Assay for Inhibitors of JMJD2A-Tudor Domain; AlphaScreen JMJD2A-Tudor / H3K4me3 peptide binding; Potency, µM (top dose mostly 114 µM), for inactives: top-dose activity change, negative = inhibition, usual class: inhibitors; 4.4% of 390,000 active; AID 504339, 2011; also: potency is read from the fitted curve at half-maximal effect; % is scaled to controls: 0 for no effect and ±100 for the full control effect; nearly all actives have a fitted effect of over 50% in size
Active calls of the source: *; ? = inconclusive; nt = not tested or not shown; [ ] = remark or other dose. The list is not random: actives were taken first. Their share in the collection is about 11%. Unless noted, calls follow the shape of the dose curve; as a rule, active = well fitted inhibition curve with a large enough effect; inconclusive = small, poorly fitted or top-dose-only effect; inactive = no such curve, though single readings can be large or run the other way.

SMILES	HP1b binding inh	BAZ2B block	L3MBTL1 inh	PI5P4Ka inh	G9a inh	JMJD2A Tudor inh
CCOc1ccc(Nc2ccc(S(=O)(=O)N3CCOCC3)cc2[N+](=O)[O-])cc1	nt	nt	nt	1	nt	nt
O=C(c1ccncc1)N1CCC[C@@]2(CCN(c3cccc(-c4ccccc4)c3)C2)C1	nt	nt	nt	nt	-15%[12.7 µM]	nt
CCOc1ccc(NC(=O)CSc2ncc(-c3ccc(F)cc3)n2Cc2ccco2)cc1	-18%	8.9µM*	nt	2	?	-18%[11.4 µM]
CCOC(=O)c1c(C)[nH]c(C)c1C(=O)COC(=O)C1CCCN1S(=O)(=O)c1ccccc1F (centres undefined)	-8%	?	-6%	10	50µM*	-25%
Cc1[nH]c2ccccc2c1/C=N/NC(=O)CNC(=O)Cc1ccccc1	32%	?	nt	1	71µM*	-25%
CCc1ccc[n+](-c2[nH]c(=O)sc2/C=N/N=C(\[O-])CCn2c3ccccc3c3ccccc32)c1	?	?	-5%	-5	45µM*	-30%
Cc1ccc(Nc2nnc(SCC(=O)Nc3ncc(S(=O)(=O)c4ccc([N+](=O)[O-])cc4)s3)s2)cc1	-4%	-19%	5%	-20	-10%[59 µM]	-23%
CN(C)CCN1C(=O)C(O)=C(C(=O)c2ccco2)C1c1ccccc1F (centres undefined)	48%	8%	3%[11.4 µM]	0	15%[12.7 µM]	-16%
COCCn1c(C)cc(O)c(C(c2ccccc2Cl)N2CCN(c3ccccc3)CC2)c1=O (centres undefined)	36%[57 µM]	17%	nt	nt	51%[59 µM]	-17%
COC(=O)c1ccc2c(c1)NC(=O)CS2	-4%	-20%	1%	-4	40µM*	-11%
COc1cc(/C=N/N2C(=O)CSC2=S)cc(Br)c1O	?	40µM*	32µM*	-75*	45µM*	45µM*
CCOC(=O)C1(C)/C(=N/Nc2ccccc2OC)C(=O)C(=O)N1c1ccccc1 (centres undefined)	40µM*	40µM*	?	-2	4.5µM*	25µM*
COC(=O)Cc1ccc(O)c(N)c1	?	-15%	4%	?	?	10µM*
O=C(NC1CCCCCC1)C1CCN(C(=O)N2CCOc3ccc(Cl)cc32)CC1	-9%	?	nt	nt	7.9µM*	?
CSCCC(NS(=O)(=O)c1ccc2c(c1)oc(=O)n2C)C(=O)Nc1ccc(Cl)cc1 (centres undefined)	5%	?	nt	nt	0%[59 µM]	-23%
CCN(CC)CCCNC(=O)c1nn(-c2ccc(C)cc2)c(=O)c2c1c1ccccc1n2C	0%	nt	nt	nt	-28%[59 µM]	-27%
COc1ccccc1N1C(=O)c2cccc3c(C(=O)O)ccc(c23)C1=O	-8%	-5%	nt	-4	-11%	79µM*
CCCC[C@]12Cc3cc(C#N)ccc3C(O1)c1c(cc(-c3ccccc3)oc1=O)O2	nt	6%[22.9 µM]	nt	nt	nt	nt
CCOc1ccccc1CN(CCc1ccc2c(c1)OCO2)Cc1ccccn1	?	35µM*	-14%	-8	5µM*	3.2µM*
CSc1ccc(S(=O)(=O)Nc2ccc(OCC(=O)N3CCOCC3)cc2)cc1	24%	2%	-4%	-2	11µM*	-9%
Cc1ccccc1CNc1nc(N(C)C)nc2c1cnn2C	17%	-6%	nt	nt	0%[12.7 µM]	-6%
CCN(CC(=O)Nc1ccc(NC(C)=O)cc1)C(=O)COc1ccccc1-c1ccccc1	34%	-5%	-1%	0	5%[2.33 µM]	-14%
N#CCC(=O)N1CC2(CC(c3cccc(NC(=O)COc4ccc(Cl)cc4)c3)=NO2)C[C@@H]1C(N)=O (some centres undefined)	23%	-10%	nt	-2	-1%[59 µM]	-9%
O=C(CSc1nc2c([nH]c3ccccc32)c(=O)n1-c1ccccc1)Nc1ccc(Cl)c(Cl)c1	15%[57 µM]	-8%	nt	nt	16%[59 µM]	-17%
COc1ccc(/C=C/C(=O)OCCC(C)C)cc1	nt	nt	nt	nt	86%[59 µM]	nt
SMILES	HP1b binding inh	BAZ2B block	L3MBTL1 inh	PI5P4Ka inh	G9a inh	JMJD2A Tudor inh
O=C(N/N=C/c1ccccc1C(=O)O)c1ccncc1	39%	-26%	2%	-2	0%	-9%
CC[C@]1(C(=O)OC)[C@H]2C(=O)N(Cc3ccccc3)C(=O)[C@H]2[C@H]2CN=C(SCc3ccc(C)cc3)N21	29%	nt	4%	7	nt	-26%
COC(=O)C1=C(NC(=O)c2ccc(Br)cc2)CCS1	37%	-13%	3%	0	22%	-12%
CCOC(=O)N1CCN(S(=O)(=O)c2ccc(C(=O)N(CCN(C)C)c3nc4ccc(Cl)cc4s3)cc2)CC1	12%	-23%	nt	-4	?	-9%
COc1ccccc1-c1nccc(Nc2ccc(F)cc2)n1	nt	nt	nt	nt	5%[0.501 µM]	nt
Cc1cc2c(ncn2C)c(NS(=O)(=O)c2cc(Cl)ccc2Cl)c1C	35%	11%	?	-3	8.9µM*	-10%
COC1=C(Nc2ccccc2OC)C(=O)c2ccccc2C1=O	35µM*	8.9µM*	20µM*	0	-161%[59 µM]	45µM*
O=C(NCCc1ccccc1)c1ccc(Cn2c(SCc3cccc(F)c3)nc3cccnc32)cc1	39%	6%	-5%	nt	-3%[12.7 µM]	-27%
CCCc1nc2nc(C)c(NS(=O)(=O)c3ccc4c(c3)CCCC4)c(=O)n2[nH]1	28%	3%	nt	3	-17%	-14%
COc1ccc2c(C)cc(=S)[nH]c2c1	15%	-27%	-12%	5	40µM*	-16%[11.4 µM]
COc1ccc2cc(C)c3nnc(SCC(=O)Nc4cc(OC)c(OC)cc4C(=O)O)n3c2c1	16%	-22%	0%	0	40µM*	-24%
CC(=O)Nc1ccc(NC(=O)c2nc(S(=O)(=O)Cc3ccccc3)ncc2Cl)cc1	47%	-30%	nt	2	-12%[0.501 µM]	0%
CC(/C=N/Nc1nnc(C)c(=O)[nH]1)=C\c1ccccc1	17%	-42%	3%	nt	10µM*	-21%
CCc1ccc2oc(=O)cc(CN3CCN(Cc4ccccc4)CC3)c2c1	51%	-5%	nt	6	45µM*	-22%
CCOC(=O)c1sc(-c2ccc(C)cc2)c(C#N)c1C	-10%	12%	12%	-23	40µM*	3%
COc1cc(OC)c2c(=O)cc(-c3ccccc3)oc2c1	38%	-16%	-2%	0	-37%[59 µM]	-14%
Cc1ccc(N=Nc2c(=O)[nH]n3c(=O)cc(C)[nH]c23)cc1	-17%	50µM*	nt	?	?	?
Cn1c(=O)c2ccccc2n(CC(=O)NCCC2=CCCCC2)c1=O	10%	0%	nt	0	28µM*	1%
